Assay results as given in PubChem BioAssay (NCATS).
Results filed as inconclusive are left out. Active and inactive are the calls of the source. Calls follow the shape of the dose curve; as a rule, active = well fitted cell-killing curve with a large enough effect; inconclusive = small, poorly fitted or top-dose-only effect; inactive = no such curve, though single readings can be large or run the other way.

Assay: Quantitative High-Throughput drug screen in 47 multiple myeloma cell lines against the NCATS MIPE library collection: NCIH929_DSMZ cell viability assay (AID 1918978); also: nearly all actives have a fitted effect of over 35% in size
Settings: NCI-H929 myeloma viability, CellTiter-Glo ATP, 48 h; series mostly up to 45.8 µM
Summary of the method: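 Inhibition of viability over 48 h was scored by ATP content (CellTiter-Glo) in 500-cell wells. Zero and full viability were defined by media-only and DMSO-only wells.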
Potency is read from the fitted curve at half-maximal effect.

Row | Structure (SMILES) | Potency
1 | CC(=O)Nc1ccc([C@H](C)C(=O)Nc2ncc(C(C)C)s2)cc1 | 0.264 µM (active)
2 | CN[C@@H](C)C(=O)N[C@H]1CN(C(=O)CC(C)C)CC[C@H]2CC[C@@H](C(=O)NC(c3ccccc3)c3ccccc3)N2C1=O | 11.8 µM (active)
3 | Cc1[nH]c(C=C2C(=O)Nc3ccc(S(=O)(=O)Cc4c(Cl)cccc4Cl)cc32)c(C)c1C(=O)N1CCC[C@H]1CN1CCCC1 | 8.33 µM (active)
4 | Oc1ccc(C2=Cc3ccc(O)cc3OC2)cc1 | 2.09 µM (active)
5 | CC(C)(C(=O)NCC(F)(F)C(F)(F)F)C(=O)N[C@@H]1C(=O)Nc2ccccc2-c2ccccc21 | 16.6 µM (active)
6 | COc1ccc(-c2coc3cc(O)cc(O)c3c2=O)cc1 | inactive
7 | Cc1nc(N)sc1-c1ccnc(Nc2ccc(N3CCOCC3)cc2)n1 | 7.43 µM (active)
8 | COCCOc1nc(-c2ccc(Cl)c(Cl)c2)n(-c2ccc(NC(=O)CCl)cc2)n1 | 13.2 µM (active)
9 | CN1C[C@H]2c3ccccc3Oc3ccc(Cl)cc3[C@@H]2C1 | inactive
10 | O=C(CCCCCCC(=O)Nc1ccccc1)NO | 2.64 µM (active)
11 | CC(=O)N(C)C1(c2ccccc2)CCN(CCC[C@]2(c3ccc(Cl)c(Cl)c3)CCCN(C(=O)c3ccccc3)C2)CC1 | 11.8 µM (active)
12 | CC(=NNC(=S)N1CCC1)c1ccccn1 | inactive
13 | CC(C)(C)OC(=O)N[C@H]1CCCCCC=C[C@@H]2C[C@@]2(C(=O)NS(=O)(=O)C2CC2)NC(=O)[C@@H]2C[C@@H](OC(=O)N3Cc4cccc(F)c4C3)CN2C1=O | inactive
